About 83,000 compounds went through this panel and 20% of them were active in at least one assay; those are over-represented in the sample as a whole.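 Each cell line was grown in a 96-well plate and treated with one concentration of compound for 48 hours. Values below 10 were considered active.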 A number with no mark means an inactive call. Activity calls are given as the source filed them.

Some test systems named below: SK-MEL-2 melanoma; EKVX NSCLC; SN12C renal; UO-31 renal; TK-10 renal; ACHN renal; CAKI-1 renal; A498 renal; CCRF-CEM leukemia; MOLT-4 leukemia.
Common to all, as to assay: NCI-60 one-dose screen, 48 h (100 = growth as untreated, 0 = no growth, -100 = all killed)
Common to all, as to conditions: 10 µM unless noted

As to `Nc1ncnc2c1N=C(c1ccc3c(c1)OCO3)CC(c1cccc(Nc3ccnc4cc(Cl)ccc34)c1)N2` (stereo not given), the growth was 68.7% in the assay on SK-MEL-2 melanoma; 62.2% in the assay on EKVX NSCLC; 50.7% in the assay on SN12C renal; 44% in the assay with UO-31 renal; 65.7% in the assay with TK-10 renal; 67.5% with ACHN renal. Besides, the growth in the assay on CAKI-1 renal was 53.4%; in the assay with A498 renal, 61.5%; in the assay on CCRF-CEM leukemia, 21.5%; in the assay with MOLT-4 leukemia, 52.7%.

Regarding `COc1cc2c(c(OC)c1OC)-c1ccc(OC)c(=O)cc1[C@@H](NC(=O)CCl)CC2`, the growth in the assay on SK-MEL-2 melanoma is 41.1%; in the assay with EKVX NSCLC it was 74.3%; with SN12C renal it was 19.3%; in the assay on UO-31 renal, 32.8%; in the assay on TK-10 renal it was 34.1%; in the assay with ACHN renal, 25.4%. In addition, the growth was 30.1% with CAKI-1 renal, -4.98% (active) with A498 renal, 15.3% with CCRF-CEM leukemia and 20.9% in the assay with MOLT-4 leukemia.

For `Fc1ccc2[nH]cc(-c3nonc3-c3c[nH]c4ccc(Br)cc34)c2c1`, the growth is 27% in the assay with SK-MEL-2 melanoma; 19.3% in the assay with EKVX NSCLC; 47.3% in the assay with SN12C renal; 17.3% in the assay on UO-31 renal; 41.5% in the assay on TK-10 renal; 23.3% with ACHN renal. Besides, the growth in the assay with CAKI-1 renal was 12.4%; with A498 renal it was 24.9%; in the assay with CCRF-CEM leukemia, 26%; in the assay on MOLT-4 leukemia, 16.7%.

Consider `N#CC1CCc2c(c(-c3cn[nH]c3C(F)(F)F)nc3c(F)cc4[nH]ncc4c23)C1` (stereo not given), for which the growth was -34.6% (active) in the assay with SK-MEL-2 melanoma; 57.4% with EKVX NSCLC; 25.7% with SN12C renal; 56.8% with UO-31 renal; 19.4% with TK-10 renal; 62.9% in the assay with ACHN renal. Moreover, the growth with CAKI-1 renal was 25.6%; with A498 renal, -23.3% (active); in the assay on CCRF-CEM leukemia it was 29.2%; in the assay on MOLT-4 leukemia, 19.8%.

For the compound `CCOC(=O)/C=C1\S/C(=N\Nc2cc(=O)[nH]c3ccc(Cl)cc23)N(c2ccccc2)C1=O`, the growth was 105% in the assay on SK-MEL-2 melanoma; 100% in the assay with EKVX NSCLC; 93.1% with SN12C renal; 75.2% in the assay on UO-31 renal; 107% in the assay on TK-10 renal; 91.6% with ACHN renal. Besides, the growth with CAKI-1 renal was 83.3%; with A498 renal it was 115%; in the assay with CCRF-CEM leukemia it was 3.19% (active); in the assay on MOLT-4 leukemia, 21%.

For the compound `Brc1ccc(-n2cc(-c3nn[nH]n3)c(-c3cccs3)n2)cc1`, the growth in the assay with SK-MEL-2 melanoma was 101%; in the assay on EKVX NSCLC, 90.5%; with SN12C renal, 88.9%; in the assay on UO-31 renal, 63.7%; in the assay on TK-10 renal it was 104%; in the assay on ACHN renal, 89.4%. Further, the growth in the assay on CAKI-1 renal is 91.1%; in the assay with A498 renal, 81.5%; in the assay with CCRF-CEM leukemia, 103%; in the assay with MOLT-4 leukemia, 101%.

Consider `CCCCCCCCCCCCCCCC(N)c1ccccc1` (stereo not given), for which the growth in the assay with SK-MEL-2 melanoma was 70.8%; with EKVX NSCLC, 25.3%; in the assay on SN12C renal, 28%; with UO-31 renal, 26.2%; with TK-10 renal, 52.2%; in the assay with ACHN renal, -50.3% (active). Moreover, the growth is 9.49% (active) with CAKI-1 renal, 60.8% with A498 renal, -1.76% (active) in the assay on CCRF-CEM leukemia and -38.6% (active) with MOLT-4 leukemia.

With `CCN(CC)CCOc1ccc(-c2c(-c3ccccc3)c(=O)oc3ccccc23)cc1`, the growth in the assay with SK-MEL-2 melanoma was 82.5%; in the assay with EKVX NSCLC, 94.6%; with SN12C renal it was 80.3%; in the assay on UO-31 renal, 61.5%; in the assay with TK-10 renal it was 95.9%; with ACHN renal, 100%. Moreover, the growth in the assay with CAKI-1 renal was 97.5%; in the assay with A498 renal, 72%; in the assay with CCRF-CEM leukemia, 95.7%; in the assay with MOLT-4 leukemia, 80.7%.

Regarding `CC12CCC3c4ccccc4CCC3(CO1)C2` (stereo not given), the growth in the assay with SK-MEL-2 melanoma was 109%; in the assay on EKVX NSCLC it was 107%; in the assay on SN12C renal, 98.3%; with UO-31 renal, 117%; in the assay with TK-10 renal, 110%; with ACHN renal it was 98.4%. For the same compound, the growth was 101% with CAKI-1 renal, 78.9% in the assay on A498 renal, 86.9% in the assay with CCRF-CEM leukemia and 89.3% with MOLT-4 leukemia.

With `N=C(N)c1ccc(-c2ccc(-c3ccc(F)cc3)o2)o1`, the growth is 35.6% in the assay on SK-MEL-2 melanoma; 47.5% in the assay with EKVX NSCLC; 37.4% with SN12C renal; 15.5% in the assay on UO-31 renal; 49.9% with TK-10 renal; 27.2% in the assay on ACHN renal. The growth was 31.3% with CAKI-1 renal, 37.1% in the assay with A498 renal, 2.36% (active) in the assay on CCRF-CEM leukemia and 8.09% (active) in the assay with MOLT-4 leukemia.

As to `COc1ccc(C(=O)Nc2cccc(C3CC(=O)c4c(cc(OC)c(OC)c4OC)O3)c2)cc1` (stereo not given), the growth with SK-MEL-2 melanoma was -11.9% (active); with EKVX NSCLC, 45%; in the assay on SN12C renal it was 31.2%; in the assay with UO-31 renal, 33.7%; with TK-10 renal, 40.3%; with ACHN renal, 40.8%. Further, the growth with CAKI-1 renal was 33.3%; in the assay on A498 renal, -2.96% (active); in the assay on CCRF-CEM leukemia, 9.44% (active); in the assay on MOLT-4 leukemia it was 14.3%.

Regarding `O=C(/C=C/c1ccc(Cl)cc1)c1cccc(Nc2nc(Nc3ccccc3)nc(Nc3ccccc3)n2)c1`, the growth was 45.7% in the assay on SK-MEL-2 melanoma; 106% in the assay on EKVX NSCLC; 102% with SN12C renal; 61.8% in the assay with UO-31 renal; 92.6% in the assay on TK-10 renal; 92.9% with ACHN renal. Besides, the growth with CAKI-1 renal was 83.6%; in the assay with A498 renal, 95.2%; in the assay with CCRF-CEM leukemia, 76.2%; in the assay on MOLT-4 leukemia, 61.7%.

Consider `CN1CCN(c2ccc(NC(=O)c3cncnc3Nc3ccc(OCc4ccccn4)c(Cl)c3)cc2)CC1`, for which the growth in the assay with SK-MEL-2 melanoma was 21.6%; in the assay on EKVX NSCLC, 85.6%; in the assay on SN12C renal, 59.2%; in the assay with UO-31 renal, -72.1% (active); in the assay with TK-10 renal, 92.4%; with ACHN renal, 51.8%. In addition, the growth was 64.2% with CAKI-1 renal, 67.2% in the assay with A498 renal, 11.2% in the assay on CCRF-CEM leukemia and 8.56% (active) in the assay with MOLT-4 leukemia.
